Counter-ions that a name gives are not always drawn.
How the values were obtained:
Assay in all cases: phenotypically active (imaging signature differs from DMSO and reproducible) at any of 0.3-9 uM (binary (1 = active, 0 = inactive)); higher = active
Settings in all cases: treatment time: 24 h
[1] = tested on: A549-ACTB-RAB5A
How it was run: (§1)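 Phenotypic activity depended on meeting both a deviation and a reproducibility criterion. The fifteen gene-edited A549, HepG2 and WPMY1 reporter lines were treated at 0.3, 1, 3 or 9 µM for 24 h, four wells each, then imaged live with features normalised to solvent control wells. Deviation required ≥3 of 4 wells past the 95th percentile of control Euclidean distances, and reproducibility a median replicate Pearson correlation above the 95th percentile of non-replicates.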

[2] = tested on: A549-CANX-COX4
How it was run: as §1

[3] = tested on: A549-GM130-SQSTM1
How it was run: as §1

[4] = tested on: A549-TP53BP1-CLTA
How it was run: as §1

[5] = tested on: A549-TUBA1B-RELA
How it was run: as §1

[6] = tested on: HepG2-ACTB-RAB5A
How it was run: as §1

[7] = tested on: HepG2-CANX-COX4
How it was run: as §1

[8] = tested on: HepG2-GM130-SQSTM1
How it was run: as §1

[9] = tested on: HepG2-TP53BP1-CLTA
How it was run: as §1

[10] = tested on: HepG2-TUBA1B-RELA
How it was run: as §1

[11] = tested on: WPMY1-ACTB-RAB5A
How it was run: as §1

[12] = tested on: WPMY1-CANX-COX4
How it was run: as §1

[13] = tested on: WPMY1-GM130-SQSTM1
How it was run: as §1

[14] = tested on: WPMY1-TP53BP1-CLTA
How it was run: as §1

[15] = tested on: WPMY1-TUBA1B-RELA
How it was run: as §1

Measured: phenotypically active

COc1ccc2c3c1O[C@H]1C(=O)CC[C@@]4(O)[C@@H](C2)N(C)CC[C@]314 [oxycodone]
inactive: [1] 0 | [2] 0 | [3] 0 | [4] 0 | [5] 0 | [6] 0 | [7] 0 | [8] 0 | [9] 0 | [10] 0 | [11] 0 | [12] 0 | [13] 0 | [14] 0 | [15] 0

O=C1CN=C(c2ccccc2)c2cc(Cl)ccc2N1CC(F)(F)F [halazepam]
inactive: [1] 0 | [2] 0 | [3] 0 | [4] 0 | [5] 0 | [6] 0 | [7] 0 | [8] 0 | [9] 0 | [10] 0 | [11] 0 | [12] 0 | [13] 0 | [14] 0 | [15] 0

C[C@H]1CCC2(NC1)O[C@H]1C[C@H]3[C@@H]4CC[C@H]5C[C@@H](O[C@@H]6O[C@H](CO)[C@H](O[C@@H]7O[C@H](CO)[C@@H](O)[C@H](O[C@@H]8OC[C@@H](O)[C@H](O)[C@H]8O)[C@H]7O[C@@H]7O[C@H](CO)[C@@H](O)[C@H](O)[C@H]7O)[C@H](O)[C@H]6O)CC[C@]5(C)[C@H]4CC[C@]3(C)[C@H]1[C@@H]2C (stereo not given in full) [Tomatine]
inactive: [1] 0 | [2] 0 | [3] 0 | [4] 0 | [5] 0 | [6] 0 | [7] 0 | [8] 0 | [9] 0 | [10] 0 | [11] 0 | [12] 0 | [13] 0 | [14] 0 | [15] 0

NC(=S)N/N=C/c1coc2ccccc2c1=O
inactive: [1] 0 | [2] 0 | [3] 0 | [4] 0 | [5] 0 | [6] 0 | [7] 0 | [8] 0 | [9] 0 | [10] 0 | [11] 0 | [12] 0 | [13] 0 | [14] 0 | [15] 0

O=c1ccc2ccc3occc3c2o1 [Angelicin]
inactive: [1] 0 | [2] 0 | [3] 0 | [4] 0 | [5] 0 | [6] 0 | [7] 0 | [8] 0 | [9] 0 | [10] 0 | [11] 0 | [12] 0 | [13] 0 | [14] 0 | [15] 0

Nc1ccncc1 [dalfampridine]
inactive: [1] 0 | [2] 0 | [3] 0 | [4] 0 | [5] 0 | [6] 0 | [7] 0 | [8] 0 | [9] 0 | [10] 0 | [11] 0 | [12] 0 | [13] 0 | [14] 0 | [15] 0

CC1=C(O)C(=O)[C@@H]2O[C@@H]2C1=O [(-)-Terreic acid]
inactive: [1] 0 | [2] 0 | [3] 0 | [4] 0 | [5] 0 | [6] 0 | [7] 0 | [8] 0 | [9] 0 | [10] 0 | [11] 0 | [12] 0 | [13] 0 | [14] 0 | [15] 0

CCCC(C)C1(CC)C(=O)N=C(S)NC1=O (stereo not given) [thiopental]
inactive: [1] 0 | [2] 0 | [3] 0 | [4] 0 | [5] 0 | [6] 0 | [7] 0 | [8] 0 | [9] 0 | [10] 0 | [11] 0 | [12] 0 | [13] 0 | [14] 0 | [15] 0

CC(C)C[C@H](CN)CC(=O)O [pregabalin]
inactive: [1] 0 | [2] 0 | [3] 0 | [4] 0 | [5] 0 | [6] 0 | [7] 0 | [8] 0 | [9] 0 | [10] 0 | [11] 0 | [12] 0 | [13] 0 | [14] 0 | [15] 0

C[C@@H]1O[C@H](C[N+](C)(C)C)C[C@H]1O [(+)-Muscarine iodide]
inactive: [1] 0 | [2] 0 | [3] 0 | [4] 0 | [5] 0 | [6] 0 | [7] 0 | [8] 0 | [9] 0 | [10] 0 | [11] 0 | [12] 0 | [13] 0 | [14] 0 | [15] 0

N[C@@H]1C[C@H]1c1ccccc1 [Tranylcypromine hydrochloride]
inactive: [1] 0 | [2] 0 | [3] 0 | [4] 0 | [5] 0 | [6] 0 | [7] 0 | [8] 0 | [9] 0 | [10] 0 | [11] 0 | [12] 0 | [13] 0 | [14] 0 | [15] 0

O=P1(NCCCl)OCCCN1CCCl (stereo not given) [ifosfamide]
inactive: [1] 0 | [2] 0 | [3] 0 | [4] 0 | [5] 0 | [6] 0 | [7] 0 | [8] 0 | [9] 0 | [10] 0 | [11] 0 | [12] 0 | [13] 0 | [14] 0 | [15] 0

COc1ccc2c3c1O[C@H]1C(=O)CC[C@H]4[C@@H](C2)N(C)CC[C@]314 [hydrocodone]
inactive: [1] 0 | [2] 0 | [3] 0 | [4] 0 | [5] 0 | [6] 0 | [7] 0 | [8] 0 | [9] 0 | [10] 0 | [11] 0 | [12] 0 | [13] 0 | [14] 0 | [15] 0

Oc1ccc2c3c1O[C@H]1[C@@H](O)CC[C@@]4(O)[C@@H](C2)N(CC2CCC2)CC[C@]314 [nalbuphine]
inactive: [1] 0 | [2] 0 | [3] 0 | [4] 0 | [5] 0 | [6] 0 | [7] 0 | [8] 0 | [9] 0 | [10] 0 | [11] 0 | [12] 0 | [13] 0 | [14] 0 | [15] 0

O=C1C[C@@H]2OCC=C3C[N+]4([O-])CC[C@]56c7ccccc7N1[C@H]5[C@H]2[C@H]3C[C@@H]64 (stereo not given in full) [Genostrychnine base]
inactive: [1] 0 | [2] 0 | [3] 0 | [4] 0 | [5] 0 | [6] 0 | [7] 0 | [8] 0 | [9] 0 | [10] 0 | [11] 0 | [12] 0 | [13] 0 | [14] 0 | [15] 0

CC1=CC(=O)C2=C(C)C[C@H](O)[C@@H]3[C@H](OC(=O)[C@H]3C)[C@@H]12 [Austricine hydrate]
inactive: [1] 0 | [2] 0 | [3] 0 | [4] 0 | [5] 0 | [6] 0 | [7] 0 | [8] 0 | [9] 0 | [10] 0 | [11] 0 | [12] 0 | [13] 0 | [14] 0 | [15] 0

C=C[C@H]1C[N@@]2CC[C@H]1C[C@H]2[C@H](O)c1ccnc2ccccc12 [(-)-Cinchonidine]
inactive: [1] 0 | [2] 0 | [3] 0 | [4] 0 | [5] 0 | [6] 0 | [7] 0 | [8] 0 | [9] 0 | [10] 0 | [11] 0 | [12] 0 | [13] 0 | [14] 0 | [15] 0

Clc1ccc2c(c1)C(c1ccccc1)=NCc1nncn1-2 [estazolam]
inactive: [1] 0 | [2] 0 | [3] 0 | [4] 0 | [5] 0 | [6] 0 | [7] 0 | [8] 0 | [9] 0 | [10] 0 | [11] 0 | [12] 0 | [13] 0 | [14] 0 | [15] 0

c1cncc(C2CC3CCN2CC3)c1 (stereo not given) [RJR 2429 dihydrochloride]
inactive: [1] 0 | [2] 0 | [3] 0 | [4] 0 | [5] 0 | [6] 0 | [7] 0 | [8] 0 | [9] 0 | [10] 0 | [11] 0 | [12] 0 | [13] 0 | [14] 0 | [15] 0

C=C1[C@H]2C[C@@]3([C@@H]1O)[C@@H](C[C@@H]2O)[C@]12[C@@H]4C[C@H]3[C@H]1N(CC)C[C@]4(C)CC[C@@H]2O [Napelline]
inactive: [1] 0 | [2] 0 | [3] 0 | [4] 0 | [5] 0 | [6] 0 | [7] 0 | [8] 0 | [9] 0 | [10] 0 | [11] 0 | [12] 0 | [13] 0 | [14] 0 | [15] 0

COc1cc(C(=O)O[C@H]2C[C@H]3CC[C@@H](C2)N3C)ccc1O [Fillalbin]
inactive: [1] 0 | [2] 0 | [3] 0 | [4] 0 | [5] 0 | [6] 0 | [7] 0 | [8] 0 | [9] 0 | [10] 0 | [11] 0 | [12] 0 | [13] 0 | [14] 0 | [15] 0

Reference: the supplement of paper PMC7411054
